Results reported in PubChem BioAssay AID743262 (National Center for Advancing Translational Sciences (NCATS), 2014).
The whole screen tested about 1,300 compounds, of which about 25 (2%) were called active. A call without a number means that no potency is given here. Another 9% or so got no clear call; they are omitted. This is one part of a sample in which actives are shown more often than they occur. The call rests on the fitted dose curve; in most records, active means well fitted activation curve with a large enough effect; inconclusive means small, poorly fitted or top-dose-only effect; inactive means flat fitted curve, though single readings scatter.

The compounds below were run against Glucagon-like peptide 1 receptor (Homo sapiens) (UniProt P43220) (assay: qHTS of GLP-1 Receptor Agonists: Hit Validation). Conditions: HEK293 GLP-1R, cAMP-response luciferase, 4-6 h; series mostly up to 46.1 µM.
Method in brief: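 HEK293 cells stably co-expressing a cAMP-responsive luciferase reporter and GLP-1R (hypersensitive receptor for weak agonists; wild-type line for confirmation) were plated 12 h at 37 °C, exposed to compound 4-6 h, then read by luminescence after 12 min detection reagent.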
Potency means the concentration at half of the fitted maximal effect.

Chain of Glucagon-like peptide 1 receptor (Homo sapiens) (P43220 whole entry, looked up): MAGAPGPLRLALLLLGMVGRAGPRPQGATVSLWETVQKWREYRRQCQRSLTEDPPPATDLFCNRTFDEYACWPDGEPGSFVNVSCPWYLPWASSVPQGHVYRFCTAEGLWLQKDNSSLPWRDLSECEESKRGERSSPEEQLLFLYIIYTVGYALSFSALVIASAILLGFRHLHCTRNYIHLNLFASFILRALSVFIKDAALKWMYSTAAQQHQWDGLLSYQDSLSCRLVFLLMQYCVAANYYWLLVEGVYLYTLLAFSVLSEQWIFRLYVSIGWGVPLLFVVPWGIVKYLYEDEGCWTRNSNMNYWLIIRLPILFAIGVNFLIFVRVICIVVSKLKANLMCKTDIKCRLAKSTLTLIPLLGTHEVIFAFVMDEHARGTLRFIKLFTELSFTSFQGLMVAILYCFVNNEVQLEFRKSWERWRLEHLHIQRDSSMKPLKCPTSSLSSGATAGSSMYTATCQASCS

Structure (SMILES)	Potency
COc1ccc(S(=O)(=O)N(C)C)cc1NC(=O)c1ccc(OCC(=O)N2CCOCC2)c(OC)c1	inactive
COCc1cc(C)nc2sc(C(=O)OC(C)C)c(N)c12	inactive
COc1ccc(-c2cc(NC=O)c3ncc(-c4ccc(OC)c(OC)c4)n3c2)c(OC)c1	2.59 µM (active)
COc1ccc(F)cc1-c1cc(NC(C)=O)c2ncc(-c3cc(OC)c(OC)c(OC)c3)n2c1	inactive
CCOC(=O)c1c(C)n(-c2ccccc2)c2ccc(OCCN(C)C)cc12	inactive
CC(=O)c1ccc(-c2cnc3c(NC=O)cc(-c4ccccc4Oc4ccccc4)cn23)cc1	inactive
COc1ccc(C2=Nn3c(nnc3-c3ccccc3Cl)SC2)cc1OC1CCOC1 (stereo unspecified)	13 µM (active)
COc1cccc(OCCNc2cc(N3CCOCC3)ccc2[N+](=O)[O-])c1	inactive
Cc1ccc(NC(=O)COc2ccc(CCO)cc2-n2nc3ccccc3n2)cc1C	inactive
N#Cc1c(NCCCO)nc(-c2ccccc2)c2c1CCCC2	inactive
COc1ccc(-c2cnc3c(NC=O)cc(-c4ccc(C(=O)N5CCOCC5)cc4)cn23)cc1OC	inactive
COc1ccc(C(=O)COC(=O)c2cc([N+](=O)[O-])ccc2N2CCOCC2)c(OC)c1	20.6 µM (active)
O=[N+]([O-])c1cnccc1NC1CCCCC1	inactive
COC(=O)CSc1ncnc2scc(-c3ccccc3)c12	inactive
Cc1ccc(CNc2cc(-c3nn4c(C)nnc4s3)ccc2C)s1	inactive
COc1ccc(C(=O)c2cc([N+](=O)[O-])ccc2N2CCOCC2)cc1	inactive
OC1CCCN(c2c3c(nc4cc(-c5cccc(F)c5)nn24)CCCC3)C1 (stereo unspecified)	inactive
CC(=NNC(=S)Nc1ccc(C)cc1)c1ccccn1	inactive
CCN(CC)S(=O)(=O)c1cc(NC(=O)c2ccccc2OCc2c(C)noc2C)ccc1C	inactive
COc1cccc(/C=C/C(=O)Nc2ccc(N3CCOCC3)cc2)c1OC	inactive
COc1ccc(C2=Nn3c(nnc3C3CCCCC3)SC2)cc1OC	8.2 µM (active)

Structure (SMILES)	Potency
CCc1cc2c(-c3ccccc3)cc(=O)oc2c(CN2CCOCC2)c1O	inactive
COC(=O)c1ccc2c(=O)[nH]c(COC(=O)c3[nH]c(C)c(C(C)=O)c3C)nc2c1	inactive
CC(=O)Nc1nc(CC(C)C)cc2c1c(=O)oc1ccccc12	inactive
Cc1c(C)n(Cc2ccccc2)c2ncnc(NCCO)c12	inactive
COCCCNC(=S)N/N=C/c1ccc2ccccc2c1	inactive
O=C(NC1CCCCCC1)C(=O)NC1CC1	inactive
COC(=O)c1ccc(OCC2c3cc(OC)c(OC)cc3CCN2C(C)=O)cc1 (stereo unspecified)	inactive
COc1cc2c(cc1OC)C(C)N(C(=O)C1COc3ccccc3O1)CC2 (stereo unspecified)	inactive
CC1CCN(CCCNC(=O)c2cc3c(Cl)nc4ccccc4c3s2)CC1	inactive
OCCNc1nc(-c2ccccc2)c2cc(Cl)ccc2n1	inactive
O=CNc1cc(-c2ccccc2)cn2c(-c3ccc(F)c(Cl)c3)cnc12	inactive
COc1ccc(CC(=O)OCC(=O)N2c3ccccc3CC2C)cc1OC (stereo unspecified)	inactive
OC(c1ccccc1)c1nc(-c2ccccc2)cs1 (stereo unspecified)	inactive
COc1ccc(C(C)=O)cc1COC(=O)c1ccc2c(c1)OCCO2	inactive
OC(CNCc1cccc(Br)c1)c1ccccc1 (stereo unspecified)	inactive
C#CCOc1ccc2c3c(c(=O)oc2c1)CCCC3	inactive
COC(=O)CCSCC(=O)N1N=C(c2ccc(OC)cc2)CC1c1cccc(OC)c1OC (stereo unspecified)	inactive
CC(=O)Nc1cc(-c2ccccc2Cl)cn2c(-c3ccc(S(C)(=O)=O)cc3)cnc12	inactive
N#C/C(=C\c1ccc(N2CCOCC2)c([N+](=O)[O-])c1)c1nc2ccccc2[nH]1	inactive
COc1cccc(-c2cnc3c(NC(C)=O)cc(-c4ccc(OC)c(OC)c4)cn23)c1	inactive
